Each structure is given as a SMILES string. About 2,600 (0.67%) of roughly 390,000 compounds were called active. What follows is part of a selection rich in actives, with near analogues and random picks from the rest. Unmarked numbers belong to inactive results.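 How the source made its calls: active means mean inhibition of replicates at least 50% and at least half of replicates each reaching 50%; inconclusive means half or more replicates reach 50% but mean below 50%; inactive means the rest.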

The assay has as its target Transforming acidic coiled-coil-containing protein 3 (Homo sapiens) (UniProt Q9Y6A5). The assay can be described thus: disruptors of ARNT/TACC3 protein interaction, primary screen, biochemical, AlphaScreen, single concentration (AID 623870).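 Further: 0% = complete ARNT plus TACC3 wells and 100% = ARNT alone without TACC3.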 To be noted: AlphaScreen His-ARNT PAS-B/GST-TACC3 binding, luminescence; at 9.99 µM; active compounds read high; TACC3 fragment carries E629A point mutation. (In general: In Alpha technology, singlet oxygen from a donor bead excites a nearby acceptor bead.)
Take `CC(C)c1ccc(Cc2nnc(NCCCO)[nH]c2=O)cc1`: the inhibition (usually the change of the read-out against control, counted positive when it falls) was -6.28%.
The same measure for `C[C@H](CO)N1C[C@H](C)[C@H](CN(C)C(=O)C2CCOCC2)Oc2ncc(-c3ccccc3)cc2C1=O`: -4.96%; for `COc1ccccc1C1C(C#N)=C(N)Oc2c1c(-c1ccccc1)nn2-c1ccccc1` (stereo not given): 2.34%; for `N#Cc1c(N2CCCCC2)nc(N)c2c(N)nc(SCC(=O)O)cc12`: 80.8% (active).
As for `COc1ccccc1S(=O)(=O)N[C@@H]1C=C[C@H](CC(=O)N2CCOCC2)O[C@@H]1CO`, the inhibition is -20.1%.
The result for `Cn1c(=NC(=O)c2ccc3c(c2)OCCO3)sc2cc(S(C)(=O)=O)ccc21` reads -1.86%.
With `COCC(=O)N1CC[C@@H]2[C@@H](CO)Nc3ccc(-c4ccc(C(=O)N(C)C)cc4)cc3[C@@H]21`, the inhibition is -12.5%.
The result for `CO[C@@H]1CN(C)C(=O)c2cc(NC(=O)C3CCC3)ccc2OC[C@H](C)N(Cc2ccccn2)C[C@H]1C` reads 2.51%; that for `O=c1/c(=C/c2ccc(CNS(=O)(=O)c3ccccc3)o2)sc2n1CCN=2`, 40.1%.
The same measure for `C[C@@H](NC(=O)C[C@@H]1C[C@H]2c3cc(NC(=O)C4CCC4)ccc3O[C@H]2[C@@H](CO)O1)c1ccccc1`: -9.96%; for `OCCn1c(-c2ccccc2)csc1=Nc1ccccc1`: 51% (active); for `Cc1noc(C)c1NC(=O)Nc1ccc2c(c1)C(=O)N([C@@H](C)CO)C[C@H](C)[C@@H](CN(C)Cc1ccncc1)OCCCC[C@@H](C)O2`: -0.402%.
For the compound `C[C@H]1CN([C@@H](C)CO)C(=O)c2cc(NC(=O)Nc3ccc4c(c3)OCO4)ccc2O[C@@H]1CN(C)Cc1ccc(Oc2ccccc2)cc1`, the inhibition is 28.7%.
The same measure for `Cc1c(NC(=O)CN2C(=O)C(=O)N(Cc3ccccc3)C2=O)c(=O)n(-c2ccccc2)n1C`: 0.167%; for `Cn1c(=NC(=O)c2cnccn2)sc2ccccc21`: 50.2% (active); for `Cc1ccc(Cc2nnc(SCC(=O)Nc3ccccc3C)[nH]c2=O)cc1`: -1.06%.
The result for `CO[C@@H]1CN(C)C(=O)c2ccc(NC(=O)Nc3cc(Cl)cc(Cl)c3)cc2OC[C@H](C)NC[C@H]1C` reads 17.2%; that for `CC(C)CC#Cc1ccc2c(c1)O[C@H](CN(C)C(=O)c1cccnc1)[C@@H](C)CN([C@H](C)CO)S2(=O)=O`, -3.52%.
The result for `CCN(/N=C/c1ccccc1)c1cc(=O)n(C)c(=O)[nH]1` reads 6.16% (active); that for `CO[C@H]1CN(C)C(=O)c2ccc(NC(=O)C3CC3)cc2OC[C@H](C)N(CCc2ccccc2)C[C@H]1C`, -7.12%.
Turning to `C[C@H]1CN([C@@H](C)CO)C(=O)Cc2cc(NC(=O)Nc3cccc4ccccc34)ccc2O[C@@H]1CN(C)C`, the inhibition was -6.19%.
The result for `O=C(Nc1nnc(C2=COCCO2)o1)c1ccc([N+](=O)[O-])s1` reads 32.6%.
The same measure for `O=C(NC[C@@H]1[C@@H](c2ccccc2)[C@@H](CO)N1Cc1ccccn1)C1CCC1`: 23.8% (active).
The result for `C[C@@H]1CN([C@@H](C)CO)C(=O)c2cccc(NC(=O)Nc3ccc(C(F)(F)F)cc3)c2O[C@@H]1CN(C)S(=O)(=O)c1cccs1` reads -2.19%; that for `COCC(=O)Nc1ccc2c(c1)[C@@H]1C[C@H](CC(=O)NCc3ccc(Cl)cc3)O[C@H](CO)[C@@H]1O2`, -8.13%; that for `Cc1noc(C)c1NC(=O)Nc1ccc2c(c1)C(=O)N([C@H](C)CO)C[C@H](C)[C@H](CN(C)Cc1ccc(C(=O)O)cc1)OCCCC[C@H](C)O2`, -1.31%.
Turning to `COc1ccc(NC(=O)Nc2ccc3c(c2)C(=O)N([C@H](C)CO)C[C@H](C)[C@H](CN(C)S(=O)(=O)c2ccc(OC)cc2)O3)cc1`, the inhibition is 8.74%.
With `COCCNC(=O)C[C@H]1CC[C@@H]2[C@@H](COc3ccc(NC(=O)C4CCOCC4)cc3C(=O)N2C)O1`, the inhibition was -6.26%.
The same measure for `Cc1cc(S(=O)(=O)NCc2ccccn2)c(Cl)cc1Cl`: -1.4%.
The result for `CCSC1(SCC)N=C(N)C2(C#N)C(c3ccccc3)NC(C)=CC12C#N` (stereo not given) reads 48.6% (active); that for `CO[C@@H]1CN(C)C(=O)c2ccc(NC(=O)NC(C)C)cc2OC[C@@H](C)N(C(=O)NC(C)C)C[C@H]1C`, -3.87%; that for `O=[N+]([O-])c1cc(Cl)cc(/C=N/NC(=S)Nc2cc(S(=O)(=O)N3CCOCC3)ccc2Cl)c1O`, 41.4%.
The same measure for `O=C(NCC[C@@H]1CC[C@H](NC(=O)Nc2cc(F)ccc2F)[C@@H](CO)O1)Nc1ccc(Cl)cc1`: -4.66%.
For `CO[C@@H]1CN(C)C(=O)c2cc(NC(=O)Nc3cc(F)ccc3F)ccc2OC[C@@H](C)N(C)C[C@H]1C`, the inhibition was 11.6%.
The result for `CN1[C@@H]2c3ccc(C4=CCCCC4)c(=O)n3C[C@H]1[C@H](CO)[C@H]2C(=O)NCc1ccc(F)cc1` reads 3.89%; that for `CCN(CC)c1ccc(/C=N/NC(=O)CNC(=O)c2cccs2)cc1`, -3.55%.
The same measure for `CNC[C@H]1OCCCC[C@H](C)Oc2ccc(NS(C)(=O)=O)cc2C(=O)N([C@@H](C)CO)C[C@H]1C`: -0.797%.
The result for `Cc1cc(C(=O)Nc2ccc3c(c2)C(=O)N(C)[C@@H]2CC[C@H](CC(=O)NC4CCCC4)O[C@@H]2CO3)no1` reads -1.61%.
Regarding `CN1C[C@H]2[C@@H](c3ccccc31)[C@@H](CO)N2C(=O)Nc1ccccc1`, the inhibition is -0.471%.
As for `O=C(CCN1C(=O)C2C3C=CC(C3)C2C1=O)Nc1ccccc1F` (stereo not given), the inhibition was -30.3%.
The same measure for `CCC(=O)N1C[C@H](C)[C@H](OC)CN(C)C(=O)c2ccc(NS(C)(=O)=O)cc2OC[C@H]1C`: 0.229%; for `C[C@@H]1CN([C@H](C)CO)S(=O)(=O)c2ccc(-c3cncnc3)cc2O[C@H]1CN(C)C(=O)Cc1ccccc1`: -17%.
The result for `Cc1ccc(NC(=O)CNCc2ccccn2)cc1S(=O)(=O)N(C)C` reads 71% (active); that for `Cc1ccc(S(=O)(=O)N(C)C[C@@H]2OCCCC[C@@H](C)Oc3ccc(NC(=O)C4CCCCC4)cc3C(=O)N([C@H](C)CO)C[C@H]2C)cc1`, -8.72%; that for `Nc1nnnn1/N=C/c1cccs1`, 3.88%.
The same measure for `CCOc1cc(CNCc2ccccn2)ccc1OCC(=O)NC(C)(C)C`: 36.2%; for `CO[C@@H]1CN(C)C(=O)c2cc(NS(=O)(=O)Cc3ccccc3)ccc2OC[C@H](C)NC[C@H]1C`: 1.43%; for `Cc1nnc(N/N=C/c2ccccn2)[nH]c1=O`: 61.4% (active).
Regarding `CC(C)C#Cc1cnc2c(c1)C(=O)N([C@H](C)CO)C[C@H](C)[C@@H](CN(C)C(=O)Nc1cc(F)ccc1F)O2`, the inhibition was 2.21%.
The same measure for `CC(C(=O)Nc1ccc(O)c(C(=O)O)c1)N1C(=O)/C(=C/c2cccs2)SC1=S` (stereo not given): 55.9% (active); for `CO[C@@H]1CN(C)C(=O)c2ccc(NC(=O)Nc3c(C)noc3C)cc2OC[C@@H](C)N(C(=O)Nc2cccc(Cl)c2)C[C@H]1C`: 4.61%; for `CCCC(=O)Nc1ccc2c(c1)C(=O)N(C)C[C@@H](OC)[C@@H](C)CN(Cc1cncnc1)[C@@H](C)CO2`: -2.89%.
The same measure for `O=C(C[C@H]1CC[C@H]2[C@@H](COC[C@H](O)CN2Cc2ccncc2)O1)NCC1CC1`: 14.4%; for `CN1c2ccc(C=O)c3c(C=O)ccc(c23)N(C)C1(C)C`: 13.9% (active); for `COc1ccccc1C(=O)Nc1ccc2c(c1)C(=O)N(C)C[C@@H](OC)[C@@H](C)CN(C)[C@H](C)CO2`: 5.81%.
The same measure for `COC(=O)CCCCCCC(=O)Nc1ccc(C2OC(CSc3nc(-c4ccccc4)c(-c4ccccc4)o3)CC(c3ccc([N+](=O)[O-])cc3)O2)cc1` (stereo not given): 1.18%; for `O=C(O)C[C@@H]1C[C@@H]2c3cc(NC(=O)Nc4ccccc4)ccc3O[C@@H]2[C@H](CO)O1`: -4.96%; for `COc1cccc(/C=N\NC(=O)C2=NNC(=O)C2C)c1O` (stereo not given): 71.4% (active).
Regarding `CC1=NNC(=O)C1CC(=O)N/N=C/c1ccncc1` (stereo not given), the inhibition is 3.25%.
Take `N/C(=N\OC(=O)CCC1CCCCC1)c1ccccn1`: the inhibition is -3.39%.
The same measure for `CC(C)CC#Cc1cnc2c(c1)C(=O)N([C@@H](C)CO)C[C@H](C)[C@@H](CN(C)C(=O)c1ccc(F)cc1)O2`: 7.13%.
The result for `Cc1ncc(CO)c(/C=N/NC(=O)c2cccc(S(=O)(=O)N3CCCC3)c2)c1O` reads 75.9% (active); that for `COc1ccc(-c2ccc3c(c2)[C@H]2[C@H](CCN2C(=O)c2ccc4c(c2)OCO4)[C@@H](CO)N3)cc1`, 2.52%; that for `COc1ccc(S(=O)(=O)N(C)C[C@@H]2OCCCC[C@@H](C)Oc3ccc(NS(C)(=O)=O)cc3C(=O)N([C@H](C)CO)C[C@@H]2C)cc1`, -15.8%.
The same measure for `C[C@@H]1CN([C@H](C)CO)S(=O)(=O)c2ccc(-c3ccncc3)cc2O[C@@H]1CN(C)C(=O)CN(C)C`: 12%.
For the compound `CCN(CC)c1ccc(/C=N/Nc2nc(C)cc(C)n2)c(O)c1`, the inhibition is 69.4% (active).
The same measure for `O=C(NNC1=NCCC1)c1cccc(S(=O)(=O)N2CCCCC2)c1`: 30.6%; for `CCN(C(=O)Cc1nc(N)n[nH]1)C1(C(=O)Nc2ccccc2)CCCCC1`: 73.1% (active).
The same measure for `Clc1ccc(-c2cc(COc3ccccc3)no2)cc1Cl`: 1.19%; for `COc1cc(C2C(C(=O)Nc3ccccc3OC)=C(C)Nc3ncnn32)ccc1O` (stereo not given): 7.59%.
On to `Cc1cccc(NC(=S)N(CCN(C)C)C(C)c2ccco2)c1` (stereo not given), for which the inhibition was -28.1%.
On to `CCN1CCN(C(c2cccnc2)c2cc(Cl)c3cccnc3c2O)CC1` (stereo not given), for which the inhibition is 55.4% (active).
The same measure for `CNC[C@@H]1OCCCC[C@H](C)Oc2ccc(NC(=O)Nc3ccc(OC)cc3)cc2C(=O)N([C@H](C)CO)C[C@@H]1C`: -2.24%; for `O=C(CCNC(=O)c1ccccc1)NN=Cc1ccc(Br)o1`: 0.9%.
Take `C/C(=N\Nc1nc(N2CCOCC2)nc(N2CCOCC2)n1)c1ccc([N+](=O)[O-])cc1`: the inhibition is 15.4%.

For the origin of these results see PubChem BioAssay AID623870 (Broad Institute, 2012).
